Data reported in PubChem BioAssay AID1794808 (University of Kansas High Throughput Screening Laboratory, 2022).
Where “and” joins values, the source holds several entries; their conditions need not be identical. Equal values may be shown once. About 520 (0.25%) of roughly 210,000 compounds were called active. Rule as the data show it: active = inhibition above about 50%; inactive = the rest. The full list was thinned out, with actives kept by preference.

System: Plasmodium falciparum apicoplast DNA polymerase (apPOL)
Assay: Pf-apPOL inhibitors, biochemical, fluorescence (AID 1794808)
Details: Recombinant Pf-apPOL, molecular beacon fluorescence, 1.5 h; at 10 µM; active compounds read high

Row | Structure (SMILES) | inhibition
1 | O=[N+]([O-])c1ccc(C2SCCN2S(=O)(=O)c2ccccc2)cc1 (stereo not drawn) | -2.9% (inactive)
2 | CCOc1ccc(-c2cc3n(n2)CCCN(C(=O)c2ccccn2)C3)cc1 | -2.1% (inactive)
3 | NC(COc1ccc(Cl)cc1)=NOC(=O)c1ccsc1 | -6.2% (inactive)
4 | O=C(CS(=O)(=O)CC(=O)c1ccccc1)c1ccccc1 | -2.4% (inactive)
5 | O=C(Nc1cccs1)N1CCN(c2ccc(-c3ccco3)nn2)CC1 | 64.3% (active)
6 | COc1ccc(CC2(C)OC(c3ccc(C(C)(C)C)cc3)=NN2C(C)=O)cc1 (stereo not drawn) | 5.3% (inactive)
7 | O=C(CCc1ccccc1)NCC1COC2(CCCCC2)O1 (stereo not drawn) | 90.3% (active)
8 | Cc1cccc(NC(=O)CSc2nccn2C)c1C | -4.4% (inactive)
9 | O=C(NCCc1ccccc1)C1CCN(S(=O)(=O)c2ccc(Br)cc2)CC1 | 98.3% (active)
10 | O=Cc1ccc(OCc2cccc(F)c2)c(Cl)c1 | 1.2% (inactive)
11 | CCN1CCCC1CNC(=O)c1cn(C)c(=O)c2cc(OC)c(OC)cc12 (stereo not drawn) | 4.5% (inactive)
12 | COc1ccc(CCNC(=O)C2CC(=O)N(c3ccc(F)c(Cl)c3)C2)cc1OC (stereo not drawn) | 4.9% (inactive)
13 | O=C(CCCC1=NS(=O)(=O)c2ccccc2N1)Nc1cccc(C(=O)O)c1 | -7.1% (inactive)
14 | O=C(c1ccncc1)N1CCCC(c2nc(-c3ccc(F)cc3)n[nH]2)C1 (stereo not drawn) | 10% (inactive)
15 | CCN1C2=C(C(=O)CCC2)C(c2cc(Br)c(O)c(OC)c2)C2=C1CCCC2=O | 1.1% (inactive)
16 | COc1ccc(/C=C2/C(=O)N(c3ccccc3)N=C2C)c(OC)c1 | 2.6% (inactive)
17 | COc1cccc(-c2cc3n(n2)CCCN(C(=O)Cc2ccsc2)C3)c1 | -7.6% (inactive)
18 | CC1C(=O)N(c2cccc(F)c2)CCN1C(=O)c1ccc(Cl)cc1 (stereo not drawn) | -2.7% (inactive)
19 | Cc1cc(C)c(S(=O)(=O)N2CCC(c3noc(-c4ccc(F)cc4)n3)CC2)c(C)c1 | -5.5% (inactive)
20 | O=C(Nc1ccc(Br)cn1)c1ccc([N+](=O)[O-])cc1Cl | 81.8% (active)
21 | CCn1c(C2CCN(S(=O)(=O)c3cc(OC)ccc3OC)C2)nc2cccnc21 (stereo not drawn) | -5.5% (inactive)
22 | Cn1c(=O)c2c(-c3ccccc3)n(-c3cccc([N+](=O)[O-])c3)cc2n(C)c1=O | 0.3% (inactive)
23 | COC(=O)c1ccccc1OC1OC(CO)C(O)C(O)C1NC(C)=O (stereo not drawn) | 1.3% (inactive)
24 | CC1CCCCC1NS(=O)(=O)c1cc(C(=O)Nc2ccc(F)c(F)c2)ccc1F (stereo not drawn) | 37.3% (inactive)
25 | CCCNc1cc(N2CCCC(CCC(=O)Nc3ccc4c(c3)OCCO4)C2)ncn1 (stereo not drawn) | -2.1% (inactive)

Row | Structure (SMILES) | inhibition
26 | COc1ccc(C(C)=C2SC(=S)N(CCC(=O)O)C2=O)cc1 | 3.2% (inactive)
27 | COc1cc(C(=O)Nc2c3c(nn2-c2ccc(C)cc2C)CS(=O)(=O)C3)cc(OC)c1OC | -2.5% (inactive)
28 | O=C(COc1ccc(Cl)cc1)N1CCC(N2CCCCCC2)CC1 | -3.8% (inactive)
29 | CCN(CC)S(=O)(=O)c1ccc(C(=O)Nc2c3c(nn2-c2ccc(C)cc2)CSC3)cc1 | 3.5% (inactive)
30 | O=C(NCCCNc1ccc([N+](=O)[O-])cc1Cl)c1ccccc1Br | 4.9% (inactive)
31 | CCn1ccc(C(=O)N2CCCC2c2cccc(F)c2)n1 (stereo not drawn) | -3.5% (inactive)
32 | CC12CC3(C)CC(C)(C1)CC(C(=O)Nc1ccc(F)c(Cl)c1)(C2)C3 | -2.2% (inactive)
33 | O=C(NCc1cccc(F)c1)C1CCc2sc(C(=O)N3CCCC3)cc2C1 (stereo not drawn) | -2.5% (inactive)
34 | COc1ccc(C2C=C(Nc3ccccc3)C(=O)N2c2ccccc2)c(OC)c1 (stereo not drawn) | 65.6% (active)
35 | Cc1cc(C)nc(Nc2nc(CC(=O)Nc3nc(-c4ccco4)cs3)cs2)n1 | 69.6% (active)
36 | COc1ccc(-c2cn3c4c(=O)n(C)c(=O)n(C)c4nc3n2CCO)cc1 | -0.7% (inactive)
37 | COc1cc(NC(=O)c2cccc([N+](=O)[O-])c2)c(OC)cc1NC(=O)c1ccccc1 | -2.7% (inactive)
38 | Cc1nc(C(=O)NCc2ccc(C(F)(F)F)cc2)c(C)o1 | -4.9% (inactive)
39 | CC(C)(C)C(=O)Oc1ccc(C=Cc2ccccn2)cc1 | -22% (inactive)
40 | CCc1ccc(NC(=O)CCS(=O)(=O)c2ccc(Br)s2)cc1 | -6.3% (inactive)
41 | CC1=C(C(=O)Nc2ccc(Cl)cc2)C(c2ccc(Cl)cc2Cl)n2ncnc2N1 (stereo not drawn) | 6% (inactive)
42 | O=C(CSc1nnc(SCC(=O)NCCSCc2ccco2)s1)NCCSCc1ccco1 | 91.9% (active)
43 | COc1ccccc1C(=O)Oc1ccc2c(c1)OC(=Cc1cccc(OC)c1OC)C2=O | -1.8% (inactive)
44 | COc1ccc(C=C2Oc3c(ccc(O)c3CN3CCCCCC3)C2=O)cc1OC | -19.5% (inactive)
45 | Cc1nc(-c2ccccc2F)sc1C(=O)N1CCCC1 | -7.4% (inactive)
46 | O=C(c1ccccc1)c1ccc(OCCNC(=O)c2ccccc2Br)cc1 | -3.3% (inactive)
47 | O=C(c1ccc([N+](=O)[O-])cc1)N1CCN(c2cccc(Cl)c2)CC1 | -2.7% (inactive)
48 | O=C1CC(NCc2ccc3c(c2)OCO3)C(=O)N1c1ccc(OC(F)(F)F)cc1 (stereo not drawn) | 0.2% (inactive)
49 | CCn1cc(C2=CCN(S(=O)(=O)c3cccc(C)c3)CC2)c2cccnc21 | -11% (inactive)
50 | CC(C)c1cccc(N2C=C(C#N)S(=O)(=O)c3c(F)cccc32)c1 | -0.6% (inactive)

Row | Structure (SMILES) | inhibition
51 | O=C(Nc1cccs1)N1CCN(C(=O)C2CCCO2)CC1 (stereo not drawn) | 0.6% (inactive)
52 | Cc1ccc(S(=O)(=O)NC(=O)NCCSCc2ccco2)cc1 | 25.5% (inactive) and 3.2% (inactive)
53 | Cc1ccc(-c2ccc(C)cc2N)c(N)c1 | 5.9% (inactive)
54 | COc1ccc(CNC(=O)c2cncc(OC)c2)cc1 | 0.2% (inactive)
55 | CCOc1nn(-c2nc(-c3ccccc3)cc(C(F)(F)F)n2)cc1[N+](=O)[O-] | 1.6% (inactive)
56 | Cc1ccc(C2CC(c3ccccc3)Nc3nnnn32)cc1 (stereo not drawn) | -7% (inactive)
57 | CN(C)c1ccc(/C=C(\C#N)c2ccc([N+](=O)[O-])cc2)cc1Br | -5.5% (inactive)
58 | Cc1cccc(CN2CCCn3nc(C(=O)Nc4ccccc4C)cc3C2=O)c1 | -2.2% (inactive)
59 | O=C1CC2(CCN(C(=O)C=Cc3ccccc3)CC2)Oc2ccccc21 | -17.9% (inactive)
60 | Nc1cc2c(cc1[N+](=O)[O-])OCCOCCOc1ccc([N+](=O)[O-])cc1OCCOCCO2 | -0.2% (inactive)
61 | CCC1CCCCN1C(=O)CSc1nc2c(c(=O)n1C)SC(C)C2 (stereo not drawn) | -6.3% (inactive)
62 | O=C(Cc1ccc(F)cc1)N1CCC(Nc2cccn3ncnc23)CC1 | -7.3% (inactive)
63 | O=C(CSc1nnc(NC(=O)c2ccc(Cl)c(Cl)c2)s1)NCc1ccco1 | 0.7% (inactive)
64 | CCOc1cc(C2C3=C(CCCC3=O)N(CC)C3=C2C(=O)CCC3)cc(Cl)c1O | 65.7% (active)
65 | O=C(c1cccc(-n2cnnn2)c1)N1CCN(c2ccc(-c3cccs3)nn2)CC1 | -10.3% (inactive)
66 | O=C(Nc1ccncc1)c1ccc([N+](=O)[O-])cc1Cl | 0.3% (inactive)
67 | O=C(Cn1nnc2ccccc21)NCCSCc1ccco1 | 9.1% (inactive)
68 | Cc1ccc(Cl)cc1NC(=O)C(=O)NCc1ccccn1 | 0.8% (inactive) and 0% (inactive)
69 | O=C(NC1CC1)c1cccc(OCC2CCCN(C(=O)C3CCCCC3)C2)c1 (stereo not drawn) | -3.3% (inactive)
70 | Cc1ccc(C)c(OCC(=O)Nc2ccccc2C(N)=O)c1 | 4.8% (inactive)
71 | CC(=O)N1CCc2ccccc2C1C(=O)NCc1ccc(C)cc1 (stereo not drawn) | -0.9% (inactive)
72 | Cc1nc(-c2ccccc2)sc1C(=O)ON=C(N)c1ccc([N+](=O)[O-])o1 | 11.5% (inactive)
73 | CC(C)(C)c1ccc(CC(=O)c2ccc(O)cc2O)cc1 | -3.9% (inactive)
